# Assay results: the supplement of paper PMC10849652
# The full data set covers some 8,800 targets. This sample favours those with a hit. About 0.5% of all pairs of compound and target were hits. Values without a mark were called inactive.
# Tests used:
# Experiment in all cases: log2 fold change, soluble protein after heating vs DMSO (PISA); higher = thermal stabilisation; K562 lysate, 10 uM; active = over 0.2 and 3.5 SD of the protein, either way, in both replicates (recomputed)
# vemurafenib = compound: CCCS(=O)(=O)Nc1ccc(F)c(C(=O)c2c[nH]c3ncc(-c4ccc(Cl)cc4)cc23)c1F [vemurafenib]
# Method in brief: (§1)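 K562 pellets were dounce-homogenised in PBS pH 7.4 with 1 mM MgCl2, and the crude extract at 1 mg/mL protein was treated with 10 μM compound for 30 min. Aliquots were heated for 3 min across 48°C-58°C, pooled, and brought to 0.5% NP-40 at 4°C; soluble protein was the supernatant after 21,000xg for 90 min. Soluble protein was quantified by TMTpro 16plex LC-MS/MS with channel sums equalised, and reported as log2 fold change in thermal stability against DMSO controls, with values from duplicates.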
# [1] = compound: CCCS(=O)(=O)Nc1ccc(F)c(C(=O)c2c[nH]c3ncc(Cl)cc23)c1F
# Method in brief: as §1
# barasertib = compound: CCN(CCCOc1ccc2c(Nc3cc(CC(=O)Nc4cccc(F)c4)[nH]n3)ncnc2c1)CCOP(=O)(O)O [barasertib]
# Method in brief: as §1
# [2] = compound: CC[C@@H]1C(=O)N(C)c2cnc(Nc3ccc(C(=O)NC4CCN(C)CC4)cc3OC)nc2N1C1CCCC1
# Method in brief: as §1
# volasertib = compound: CC[C@@H]1C(=O)N(C)c2cnc(Nc3ccc(C(=O)N[C@H]4CC[C@H](N5CCN(CC6CC6)CC5)CC4)cc3OC)nc2N1C(C)C [volasertib]
# Method in brief: as §1
# [3] = compound: CCn1c(C(=O)N(C2CC2)C2CC2)cc2c3c(ncn3C)c(Nc3cc(C)n(C)n3)nc21
# Method in brief: as §1
# [4] = compound: CCn1cc(-c2ccnc3[nH]c(-c4cccc(CN(C)C)c4)cc23)c(-c2ccc(NC(=O)N(C)C)cc2)n1
# Method in brief: as §1
# [5] = compound: CN1CCC(CNc2ccc3ncc(-c4cccc(OC(F)(F)F)c4)n3n2)CC1
# Method in brief: as §1
# saracatinib = compound: CN1CCN(CCOc2cc(OC3CCOCC3)c3c(Nc4c(Cl)ccc5c4OCO5)ncnc3c2)CC1 [saracatinib]
# Method in brief: as §1
# sotrastaurin = compound: CN1CCN(c2nc(C3=C(c4c[nH]c5ccccc45)C(=O)NC3=O)c3ccccc3n2)CC1 [sotrastaurin]
# Method in brief: as §1
# alvocidib = compound: CN1CC[C@H](c2c(O)cc(O)c3c(=O)cc(-c4ccccc4Cl)oc23)[C@H](O)C1 [alvocidib]
# Method in brief: as §1
# Tubastatin A = compound: CN1CCc2c(c3ccccc3n2Cc2ccc(C(=O)NO)cc2)C1 [Tubastatin A]
# Method in brief: as §1
# [6] = compound: CNC(=O)C1=CC=CC=C1NC2=NC(=NC=C2Cl)NC3=C(C=C(C=C3)N4CCOCC4)OC
# Method in brief: as §1
# defactinib = compound: CNC(=O)c1ccc(Nc2ncc(C(F)(F)F)c(NCc3nccnc3N(C)S(C)(=O)=O)n2)cc1 [defactinib]
# Method in brief: as §1
# [7] = compound: CNc1nc(-c2ccc3c(N)n[nH]c3c2)cc(N2C[C@@H](C(=O)NC3CCCCC3)CC[C@H]2C)n1
# Method in brief: as §1
# encorafenib = compound: COC(=O)N[C@@H](C)CNc1nccc(-c2cn(C(C)C)nc2-c2cc(Cl)cc(NS(C)(=O)=O)c2F)n1 [encorafenib]
# Method in brief: as §1
# [8] = compound: COC(=O)[C@H](CCSC)NC(=O)C1=C(C=C(C=C1)NC[C@H](CS)N)C2=CC=CC=C2
# Method in brief: as §1
# alisertib = compound: COc1cc(Nc2ncc3c(n2)-c2ccc(Cl)cc2C(c2c(F)cccc2OC)=NC3)ccc1C(=O)O [alisertib]
# Method in brief: as §1
# [9] = compound: COc1cc2nc(-c3cc(F)ccc3O)nc(N[C@@H]3CNC[C@H]3C(C)(C)O)c2cc1OC
# Method in brief: as §1
# gefitinib = compound: COc1cc2ncnc(Nc3ccc(F)c(Cl)c3)c2cc1OCCCN1CCOCC1 [gefitinib]
# Method in brief: as §1
# Chain of UniProt Q8WUM9 (Q8WUM9 whole entry, looked up): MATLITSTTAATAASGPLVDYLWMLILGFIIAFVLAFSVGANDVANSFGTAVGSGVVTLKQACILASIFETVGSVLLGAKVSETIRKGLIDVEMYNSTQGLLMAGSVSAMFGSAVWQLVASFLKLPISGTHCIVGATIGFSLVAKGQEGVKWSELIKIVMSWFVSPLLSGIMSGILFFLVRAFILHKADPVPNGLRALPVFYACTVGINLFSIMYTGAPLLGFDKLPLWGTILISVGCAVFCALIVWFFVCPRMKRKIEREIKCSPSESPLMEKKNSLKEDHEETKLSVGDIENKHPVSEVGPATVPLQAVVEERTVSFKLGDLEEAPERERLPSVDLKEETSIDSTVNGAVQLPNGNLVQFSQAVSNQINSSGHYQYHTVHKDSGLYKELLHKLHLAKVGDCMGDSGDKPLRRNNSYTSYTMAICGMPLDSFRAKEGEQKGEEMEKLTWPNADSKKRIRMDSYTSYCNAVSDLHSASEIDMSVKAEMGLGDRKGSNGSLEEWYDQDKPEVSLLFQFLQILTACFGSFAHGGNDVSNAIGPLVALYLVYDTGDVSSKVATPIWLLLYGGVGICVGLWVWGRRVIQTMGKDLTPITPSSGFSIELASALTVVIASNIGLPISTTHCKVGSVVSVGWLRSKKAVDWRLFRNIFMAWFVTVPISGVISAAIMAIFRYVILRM
# Chain of UniProt Q6PML9 (Q6PML9 whole entry, looked up): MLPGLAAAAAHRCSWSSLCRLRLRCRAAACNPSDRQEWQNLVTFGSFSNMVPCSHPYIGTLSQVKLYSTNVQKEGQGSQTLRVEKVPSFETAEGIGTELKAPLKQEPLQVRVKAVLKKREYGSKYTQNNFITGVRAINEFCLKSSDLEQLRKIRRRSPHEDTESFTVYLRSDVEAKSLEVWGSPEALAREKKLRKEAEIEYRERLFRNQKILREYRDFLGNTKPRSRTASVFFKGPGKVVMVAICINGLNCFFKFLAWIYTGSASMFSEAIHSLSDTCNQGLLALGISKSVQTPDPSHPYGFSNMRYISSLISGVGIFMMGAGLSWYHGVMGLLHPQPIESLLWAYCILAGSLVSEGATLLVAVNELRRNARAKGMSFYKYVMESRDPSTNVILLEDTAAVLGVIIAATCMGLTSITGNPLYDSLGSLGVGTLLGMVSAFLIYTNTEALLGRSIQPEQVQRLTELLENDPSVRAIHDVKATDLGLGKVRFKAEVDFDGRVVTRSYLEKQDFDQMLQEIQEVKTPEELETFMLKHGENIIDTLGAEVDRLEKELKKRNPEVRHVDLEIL
# Chain of UniProt O95793 (O95793 whole entry, looked up): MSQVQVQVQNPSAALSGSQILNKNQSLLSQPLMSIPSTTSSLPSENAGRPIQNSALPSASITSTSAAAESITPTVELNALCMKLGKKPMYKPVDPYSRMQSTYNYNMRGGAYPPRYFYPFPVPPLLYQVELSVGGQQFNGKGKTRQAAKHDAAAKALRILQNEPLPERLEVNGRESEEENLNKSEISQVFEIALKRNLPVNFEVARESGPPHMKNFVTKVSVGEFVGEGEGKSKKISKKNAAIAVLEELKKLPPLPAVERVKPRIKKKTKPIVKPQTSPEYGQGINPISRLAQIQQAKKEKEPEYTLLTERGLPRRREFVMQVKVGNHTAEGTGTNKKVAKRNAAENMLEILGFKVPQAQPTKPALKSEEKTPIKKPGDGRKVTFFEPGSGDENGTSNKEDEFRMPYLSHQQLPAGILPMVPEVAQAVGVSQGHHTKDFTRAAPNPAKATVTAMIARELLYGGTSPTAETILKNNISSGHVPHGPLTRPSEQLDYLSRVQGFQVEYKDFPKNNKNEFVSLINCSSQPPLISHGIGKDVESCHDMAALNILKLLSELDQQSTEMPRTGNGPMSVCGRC
# Chain of UniProt Q9UQE7 (Q9UQE7 whole entry, looked up): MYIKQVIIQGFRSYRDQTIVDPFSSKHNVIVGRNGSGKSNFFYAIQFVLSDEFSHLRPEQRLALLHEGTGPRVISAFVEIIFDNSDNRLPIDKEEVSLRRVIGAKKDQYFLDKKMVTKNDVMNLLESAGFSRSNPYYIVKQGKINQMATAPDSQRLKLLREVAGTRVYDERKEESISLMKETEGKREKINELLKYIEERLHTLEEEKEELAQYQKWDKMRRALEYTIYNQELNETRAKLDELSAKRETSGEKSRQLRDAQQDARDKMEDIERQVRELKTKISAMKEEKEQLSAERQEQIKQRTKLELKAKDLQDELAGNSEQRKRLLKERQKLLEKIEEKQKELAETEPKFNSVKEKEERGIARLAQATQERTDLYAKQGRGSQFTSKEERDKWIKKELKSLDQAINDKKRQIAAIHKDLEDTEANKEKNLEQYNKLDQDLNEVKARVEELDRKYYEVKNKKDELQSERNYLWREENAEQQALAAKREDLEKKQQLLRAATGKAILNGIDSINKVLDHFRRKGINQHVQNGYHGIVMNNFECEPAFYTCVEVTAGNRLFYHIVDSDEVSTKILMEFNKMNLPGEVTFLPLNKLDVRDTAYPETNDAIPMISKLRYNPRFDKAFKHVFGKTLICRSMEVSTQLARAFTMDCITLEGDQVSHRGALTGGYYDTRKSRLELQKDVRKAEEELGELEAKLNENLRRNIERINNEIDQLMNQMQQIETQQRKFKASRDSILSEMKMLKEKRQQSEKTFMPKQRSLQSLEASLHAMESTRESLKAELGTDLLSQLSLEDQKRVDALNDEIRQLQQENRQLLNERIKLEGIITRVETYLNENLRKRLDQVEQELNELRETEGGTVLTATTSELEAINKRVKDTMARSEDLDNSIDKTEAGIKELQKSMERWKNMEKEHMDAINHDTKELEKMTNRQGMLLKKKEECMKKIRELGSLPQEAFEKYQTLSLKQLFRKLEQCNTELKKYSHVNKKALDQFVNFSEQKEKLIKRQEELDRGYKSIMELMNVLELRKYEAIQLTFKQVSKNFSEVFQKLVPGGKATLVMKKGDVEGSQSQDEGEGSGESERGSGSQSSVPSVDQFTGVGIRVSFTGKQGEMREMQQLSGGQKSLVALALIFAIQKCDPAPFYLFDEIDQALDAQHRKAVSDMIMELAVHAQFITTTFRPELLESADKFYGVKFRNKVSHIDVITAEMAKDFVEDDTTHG
# Chain of UniProt P61011 (P61011 whole entry, looked up): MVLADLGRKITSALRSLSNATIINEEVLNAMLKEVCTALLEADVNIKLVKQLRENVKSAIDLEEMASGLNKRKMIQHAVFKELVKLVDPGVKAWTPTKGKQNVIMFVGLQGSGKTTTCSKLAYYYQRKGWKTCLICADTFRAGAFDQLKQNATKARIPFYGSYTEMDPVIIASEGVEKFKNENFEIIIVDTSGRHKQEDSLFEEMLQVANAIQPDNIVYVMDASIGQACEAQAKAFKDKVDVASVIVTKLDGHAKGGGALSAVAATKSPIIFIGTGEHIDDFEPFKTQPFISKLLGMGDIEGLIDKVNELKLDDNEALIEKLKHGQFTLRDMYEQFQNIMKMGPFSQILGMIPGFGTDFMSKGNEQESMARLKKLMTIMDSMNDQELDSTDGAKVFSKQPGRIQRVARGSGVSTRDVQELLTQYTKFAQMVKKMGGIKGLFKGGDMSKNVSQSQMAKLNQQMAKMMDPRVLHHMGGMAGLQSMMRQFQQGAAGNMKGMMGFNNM
# Chain of UniProt O95347 (O95347 whole entry, looked up): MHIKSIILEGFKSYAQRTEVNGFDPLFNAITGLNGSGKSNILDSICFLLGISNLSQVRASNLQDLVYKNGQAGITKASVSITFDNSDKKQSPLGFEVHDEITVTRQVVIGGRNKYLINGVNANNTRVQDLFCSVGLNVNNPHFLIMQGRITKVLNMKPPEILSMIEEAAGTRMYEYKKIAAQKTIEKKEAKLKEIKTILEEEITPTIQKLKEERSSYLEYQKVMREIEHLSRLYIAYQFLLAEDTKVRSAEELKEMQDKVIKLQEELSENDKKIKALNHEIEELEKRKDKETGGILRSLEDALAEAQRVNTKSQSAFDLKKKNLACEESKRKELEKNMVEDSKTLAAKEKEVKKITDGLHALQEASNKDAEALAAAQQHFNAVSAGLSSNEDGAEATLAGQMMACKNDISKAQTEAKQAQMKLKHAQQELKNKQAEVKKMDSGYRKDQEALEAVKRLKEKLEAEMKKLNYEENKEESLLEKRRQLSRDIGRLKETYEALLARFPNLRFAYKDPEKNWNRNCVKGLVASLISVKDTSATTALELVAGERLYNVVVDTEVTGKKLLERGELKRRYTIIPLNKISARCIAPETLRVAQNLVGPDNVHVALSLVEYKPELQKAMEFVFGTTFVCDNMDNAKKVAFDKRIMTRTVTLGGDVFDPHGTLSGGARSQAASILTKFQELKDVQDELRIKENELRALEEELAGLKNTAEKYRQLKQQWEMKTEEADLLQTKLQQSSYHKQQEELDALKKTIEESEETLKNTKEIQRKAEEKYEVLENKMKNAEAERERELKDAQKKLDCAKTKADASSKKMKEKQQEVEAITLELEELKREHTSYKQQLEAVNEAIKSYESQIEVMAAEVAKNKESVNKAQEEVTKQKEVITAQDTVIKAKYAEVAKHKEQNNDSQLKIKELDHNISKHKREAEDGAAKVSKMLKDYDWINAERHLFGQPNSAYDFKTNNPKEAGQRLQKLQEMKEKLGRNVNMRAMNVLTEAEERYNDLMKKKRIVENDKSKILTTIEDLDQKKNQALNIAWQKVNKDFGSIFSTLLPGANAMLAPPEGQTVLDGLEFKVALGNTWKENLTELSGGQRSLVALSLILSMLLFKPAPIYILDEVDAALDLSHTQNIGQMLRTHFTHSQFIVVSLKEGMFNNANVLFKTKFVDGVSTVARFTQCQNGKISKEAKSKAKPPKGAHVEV
# Chain of UniProt Q01130 (Q01130 whole entry, looked up): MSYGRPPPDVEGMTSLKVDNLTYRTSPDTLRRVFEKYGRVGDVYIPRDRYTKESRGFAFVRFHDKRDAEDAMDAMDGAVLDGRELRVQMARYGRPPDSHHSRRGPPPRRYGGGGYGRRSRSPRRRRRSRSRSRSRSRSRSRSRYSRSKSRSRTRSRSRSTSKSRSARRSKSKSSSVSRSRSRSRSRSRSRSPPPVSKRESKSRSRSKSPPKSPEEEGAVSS
# Chain of UniProt P62306 (P62306 whole entry, looked up): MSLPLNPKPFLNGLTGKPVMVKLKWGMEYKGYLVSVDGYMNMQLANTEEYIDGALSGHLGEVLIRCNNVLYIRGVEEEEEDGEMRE
Target,log2 fold change (vemurafenib),log2 fold change [1],log2 fold change (barasertib),log2 fold change [2],log2 fold change (volasertib),log2 fold change [3],log2 fold change [4],log2 fold change [5],log2 fold change (saracatinib),log2 fold change (sotrastaurin),log2 fold change (alvocidib),log2 fold change (Tubastatin A),log2 fold change [6],log2 fold change (defactinib),log2 fold change [7],log2 fold change (encorafenib),log2 fold change [8],log2 fold change (alisertib),log2 fold change [9],log2 fold change (gefitinib)
SNCA (UniProt P37840),0.042,-0.039,-0.027,0.08,0.072,-0.022,-0.109,0.287,-0.035,0.068,-0.094,0.172,0.028,-0.019,0.269,-0.026,0.204,-0.021,0.117,0.089
STAU1 (UniProt O95793),0.027,0.003,0.01,0,-0.013,0.069,0.25,-0.103,0.004,-0.039,0.062,-0.06,0.051,0.027,-0.04,0.078,-0.009,0.072,-0.007,0.012
SRSF2 (UniProt Q01130),-0.001,-0.014,-0.007,0.02,0.002,-0.065,-0.232,0.153,0.033,0.024,-0.135,0.084,-0.017,-0.018,-0.005,0.033,-0.016,-0.004,0.016,0.015
SMC3 (UniProt Q9UQE7),-0.018,0.004,-0.004,0.008,-0.013,0.003,0.041,-0.018,-0.011,-0.016,-0.009,0.006,0.003,0.002,-0.036,-0.007,0.002,0.005,-0.013,-0.005
SLC38A10 (UniProt Q9HBR0),0.1,-0.008,0.014,0.111,-0.015,-0.022,-0.229 (active),0.022,0.024,0.015,-0.036,0.074,-0.015,0.023,0.04,0.037,-0.06,-0.032,0.032,-0.046
SLC20A1 (UniProt Q8WUM9),0.099,-0.004,0.009,0.416 (active),-0.028,-0.061,0.153,-0.013,0.063,-0.006,0.002,0.054,-0.012,-0.155,0.016,-0.039,-0.057,-0.026,0.036,0.05
SLC30A9 (UniProt Q6PML9),-0.005,0.024,0.015,0.07,0.018,0.056,-0.534 (active),0.079,0.034,-0.056,0,0.022,0.002,0.064,0.023,0.032,0.05,-0.008,-0.079,-0.01
SLC12A6 (UniProt Q9UHW9),0.015,0.021,0.002,0.037,0.002,0.008,-0.06,0.012,-0.003,-0.01,-0.03,0.03,0.065,0.006,-0.038,0.034,-0.021,-0.006,0.004,0.093
SMAP2 (UniProt Q8WU79),-0.043,0.011,0.013,0.047,-0.02,0.012,0.043,-0.001,0.044,-0.027,0.017,-0.002,-0.058,0.024,-0.086,0.047,-0.037,-0.004,0.01,-0.03
SNRPF (UniProt P62306),0.023,0.002,0.045,0.067,0.032,-0.051,-0.35 (active),0.24,-0.044,0.042,-0.119,-0.028,-0.02,0.014,-0.034,0.021,0.014,-0.03,0.022,0.084
SRP54 (UniProt P61011),0.02,-0.024,0,0.068,-0.024,0.017,-0.059,0.006,0.043,0.028,-0.023,0.01,-0.011,0.035,0.023,0.067,0.011,0.055,0.043,-0.025
STAT2 (UniProt P52630),0.04,0.026,-0.021,-0.03,-0.047,0.033,-0.011,-0.164,-0.009,0.029,0.02,-0.183,0.016,-0.03,-0.018,0.023,-0.014,0.006,0.004,-0.023
SNRNP40 (UniProt Q96DI7),-0.032,0.019,-0.06,-0.001,-0.024,-0.033,-0.115,0.058,0.01,-0.013,-0.026,0.021,-0.019,-0.009,-0.021,-0.025,-0.01,0.016,-0.004,-0.01
TARBP1 (UniProt Q13395),0.019,-0.004,0.02,0.025,-0.032,-0.047,-0.053,-0.034,-0.055,0.038,0.009,-0.118,-0.066,-0.034,0.047,0.073,-0.236,0.018,-0.004,0.011
SMC2 (UniProt O95347),0.002,0.007,-0.001,-0.033,-0.047,-0.002,0.134,-0.121,0.005,0.014,0.039,-0.087,-0.004,-0.003,-0.022,-0.005,0.047,0.005,0.003,-0.003
SMG1 (UniProt Q96Q15),0.059,0.031,0.08,0.017,-0.027,-0.026,0.003,-0.072,0.039,0.032,0.022,-0.05,0.01,0.033,-0.046,0.016,0,-0.02,-0.013,0.012
